Assay results from PubChem BioAssay (NCATS).
“And” between values parts separate entries of the source, which are not always exact repeats. Identical values can stand only once. Records with an inconclusive call do not appear. The source made the active and inactive calls. Unless noted, calls come from the whole dose curve; as a rule, active = well fitted curve in the direction sought with a large enough effect; inconclusive = small, poorly fitted or top-dose-only effect, or another doubt; inactive = no such curve, though single readings can be large; an effect the other way counts as inactive or inconclusive.

Tests used:
[1] = Cell Viability - NIH 3T3 (AID 541); details: NIH 3T3 cell viability, qHTS; activity change, negative = cytotoxicity: at 92.2 µM (top of the series); note: nearly all actives have a fitted effect of over 25% in size; note: potency is the fitted concentration of half-maximal effect;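 for activity change, negative = cytotoxicity: plate controls were DMSO alone for no effect and tamoxifen positive control for full effect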
In short: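 Mouse NIH 3T3 fibroblasts, 1000 cells/well, rested 5 hr at 37 °C, then exposed to compound for 40 hr at 37 °C in complete medium. Viability read as intracellular ATP by CellTiter-Glo luminescence; AC50 from Hill-equation fits of concentration-response data.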

[2] = Cell Viability - H-4-II-E (AID 543); note: % is set by controls: 0 for no effect and ±100 for the full control effect; nearly all actives have a fitted effect of over 35% in size
In short: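 Rat hepatoma H-4-II-E cells, 1500 per well, treated 40 h at 37 °C in complete medium. Cellular ATP read by CellTiter-Glo luminescence; AC50 from Hill fits of concentration-response.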

[3] = Cell Viability - SH-SY5Y (AID 544); details: SH-SY5Y neuroblastoma cell viability; viability change, negative = cytotoxic: at 92.2 µM (top of the series);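 note: 0% = DMSO alone and -100% = 100 µM tamoxifen; nearly all actives have a fitted effect of over 55% in size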
In short: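 SH-SY5Y human neuroblastoma cells (1500/well) incubated 5 h, then compound-treated 40 h at 37 °C in complete medium. Viability read as intracellular ATP by CellTiter-Glo luminescence after 20 min; AC50 from Hill-equation fits of qHTS concentration-response.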

[4] = Cell Viability - LYMP2-001 (AID 921);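 note: 0% = DMSO only and full inhibition = tetraoctylammonium bromide control wells; nearly all actives have a fitted effect of over 70% in size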
In short: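 CellTiter-Glo luminescence (intracellular ATP) after 24 hr compound exposure at 37 C, 2500 lymphoblastoid cells/well in complete medium. AC50 fitted with standard Hill equation; tetraoctylammonium bromide positive control.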

[5] = Cell Viability - LYMP1-003 - Assay at 40 hr (AID 964); note: % is set by controls: 0 for no effect and ±100 for the full control effect; nearly all actives have a fitted effect of over 60% in size
In short: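 LYMP1-003 human lymphoblastoid cells, 2500/well, preincubated 5 h at 37 C, then treated with compound for 40 h at 37 C. Intracellular ATP read by CellTiter-Glo luminescence after 30 min at room temperature; AC50 from Hill-equation fits.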

[6] = Cell Viability - LYMP2-003 (AID 965);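 note: cells exposed to compounds for 24 h before reading; 0% = DMSO only and full effect = 92 µM tetraoctylammonium bromide; nearly all actives have a fitted effect of over 50% in size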
In short: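 CellTiter-Glo luminescence (cellular ATP) after 24 h compound exposure at 37 C in complete medium; 2500 cells/well, 5 h settling beforehand. Concentration-response fitted to standard Hill equation for AC50. Tetraoctylammonium bromide served as positive control.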

[7] = Cell Viability - LYMP2-015 (AID 971);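 note: 0% = DMSO only and full effect = 92 µM tetraoctylammonium bromide; nearly all actives have a fitted effect of over 55% in size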
In short: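 LYMP2-015 human lymphoblastoid cells (2500/well) in complete medium, compound-treated 24 h at 37 C; viability read as cellular ATP by CellTiter-Glo luminescence after 30 min at room temperature. AC50 from Hill-equation fits of qHTS concentration-response data.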

[8] = Cell Viability - LYMP2-017 (AID 972); note: % is set by controls: 0 for no effect and ±100 for the full control effect; nearly all actives have a fitted effect of over 55% in size
In short: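 LYMP2-017 human lymphoblastoid cells (2500/well) settled 5 hr at 37 C, then exposed to compound 24 hr at 37 C in complete medium. Viability taken as intracellular ATP by CellTiter-Glo luminescence after 30 min at RT; AC50 from Hill fits.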

[9] = Cell Viability - LYMP2-021 (AID 974);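 note: compound exposure lasts 24 hours at 37 °C; % is set by controls: 0 for no effect and ±100 for the full control effect; nearly all actives have a fitted effect of over 55% in size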
In short: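 Human lymphoblastoid LYMP2-021 cells, 2500/well in complete medium, treated 24 hours at 37 C. Intracellular ATP by CellTiter-Glo luminescence (30 min, RT); AC50 from Hill fits of concentration-response.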

[10] = Cell Viability - LYMP2-006 (AID 978); note: % is set by controls: 0 for no effect and ±100 for the full control effect; nearly all actives have a fitted effect of over 60% in size
In short: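 qHTS, 1536-well; 2500 cells/well, 5 hr 37 C; cpd 24 hr 37 C; CellTiter-Glo 30 min RT; luminescence. Tetraoctylammonium bromide pos. ctrl. AC50 via Hill eqn.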

[11] = Cell Viability - LYMP2-010 (AID 981)
In short: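 Human lymphoblastoid LYMP2-010 cells (2500/well) treated 24 h at 37 C in complete medium; viability read as intracellular ATP by CellTiter-Glo luminescence. AC50 from Hill fits of concentration-response data; tetraoctylammonium bromide positive control.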

[12] = Cell Viability - LYMP2-012 (AID 982)
[13] = Cell Viability - LYMP2-016 (AID 984)
In short: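 qHTS, 1536-well: 2500 LYMP2-016 cells/well, 5 hr 37 C, compound added, 24 hr 37 C, CellTiter-Glo 30 min RT, luminescence. Tetraoctylammonium bromide positive control. AC50 via Hill fit.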

[14] = Cell Viability - LYMP2-020 (AID 986)
In short: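 Human lymphoblastoid LYMP2-020 cells (2500/well) preincubated 5 h at 37 C, then treated 24 h at 37 C. Viability measured as intracellular ATP by CellTiter-Glo luminescence after 30 min at room temperature; AC50 from Hill fits.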

[15] = Cell Viability - LYMP1-002 - Assay at 40 hr (AID 994);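 note: 0% = DMSO only and full inhibition = 92 µM tetraoctylammonium bromide; nearly all actives have a fitted effect of over 60% in size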
In short: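 LYMP1-002 human lymphoblastoid cells (2500/well, complete medium) were treated with compounds for 40 hr at 37 C. Intracellular ATP was measured by CellTiter-Glo luminescence, and AC50 values came from Hill-equation fits of concentration-response data; tetraoctylammonium bromide was the positive control.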

[16] = biological target: Retinoic acid receptor RXR-alpha (Homo sapiens) (UniProt P19793); assay: qHTS assay for small molecule agonists of retinoid X receptor alpha signaling (AID 588544; calls by dose curve;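 note: 0% = DMSO basal wells and 100% = reference agonist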)
[17] = qHTS assay for small molecule agonists of the antioxidant response element (ARE) signaling pathway measured by Nrf2-dependant transcriptional activity (AID 720636; active = well fitted curve in the direction sought with a large enough effect in the repeat runs; an effect the other way counts as inactive or inconclusive; note: % of control where 0% means no effect)
In short: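 Nrf2-dependent transcription read as ONE-Glo luciferase signal from ARE-luc HepG2 reporter cells after 16 hr compound treatment at 37 C, 5% CO2, in assay medium with 1% dialyzed FBS.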

[18] = qHTS assay for small molecule activators of the human pregnane X receptor (PXR) signaling pathway (AID 720659; call rule not given here; note: 0% is about no effect)
[19] = biological target: Retinoic acid receptor RXR-alpha (Homo sapiens) (UniProt P19793); assay: qHTS assay for small molecule antagonists of retinoid X receptor alpha signaling (AID 588546; active = well fitted inhibition curve with a large enough effect in the signal ratio, with a control signal flat, not every such curve was filed as active; the % refers to the signal ratio;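 note: cells stimulated with 9-cis-retinoic acid as agonist; % is set by controls: 0 for no effect and ±100 for the full control effect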); details: HEK293T RXRa-UAS-bla, beta-lactamase ratio, antagonist mode
In short: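 Beta-lactamase reporter inhibition, read as CCF4 fluorescence ratio (ex 405, em 460/530 nm) after 2 h at RT. HEK293T UAS-bla cells, 2500/well, were stimulated with 9-cis-RA at 500 or 100 nM final alongside test compound for 18 h at 37 C.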

[20] = Cell Viability - HepG2 (AID 433; calls by dose curve;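 note: potency is the fitted concentration of half-maximal effect; potency for ATP loss meaning cytotoxicity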); details: qHTS
In short: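 ATP luminescence (CellTiter-Glo) after 40 h compound exposure, 37 °C, HepG2, 1500 cells/well, complete medium. Normalized: DMSO = basal, 100 uM tamoxifen = 100% inhibition. AC50 via standard Hill equation.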

Chain of Retinoic acid receptor RXR-alpha (Homo sapiens) (P19793 whole entry, looked up): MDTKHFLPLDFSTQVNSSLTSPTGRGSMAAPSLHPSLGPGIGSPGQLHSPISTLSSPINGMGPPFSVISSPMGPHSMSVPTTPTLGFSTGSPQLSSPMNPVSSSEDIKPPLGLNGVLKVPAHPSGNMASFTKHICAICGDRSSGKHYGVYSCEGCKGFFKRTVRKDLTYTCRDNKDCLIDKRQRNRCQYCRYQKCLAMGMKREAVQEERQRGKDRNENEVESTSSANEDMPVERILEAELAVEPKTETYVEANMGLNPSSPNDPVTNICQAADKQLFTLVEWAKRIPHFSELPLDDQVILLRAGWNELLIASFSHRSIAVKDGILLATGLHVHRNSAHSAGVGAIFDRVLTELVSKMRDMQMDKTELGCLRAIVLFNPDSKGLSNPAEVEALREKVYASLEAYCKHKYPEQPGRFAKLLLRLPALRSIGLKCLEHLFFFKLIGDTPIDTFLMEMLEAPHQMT

N#CCBr
active: Potency [1] 10 µM
inactive: Potency [2] | Potency [3] | Potency [4] | Potency [5] | Potency [6] | Potency [7] | Potency [8] | Potency [9] | Potency [10] | Potency [11] | Potency [12] | Potency [13] | Potency [14] | Potency [15] | outcome [16] | Potency [17] | outcome [18]

OCCOCCO
inactive: Potency [1] | Potency [4] | Potency [5] | Potency [6] | Potency [7] | Potency [10] | Potency [12] | Potency [13] | Potency [14] | Potency [15] | outcome [16] | max response [19] 1.12% | Potency [17] | outcome [18]

O=S(=O)(Cl)c1ccccc1
active: activity change, negative = cytotoxicity [1] -155% | viability change, negative = cytotoxic [3] -100%
inactive: Potency [2] | Potency [6] | Potency [7] | Potency [8] | Potency [9] | Potency [10] | Potency [11] | Potency [12] | Potency [14] | Potency [15] | outcome [16] | max response [19] -0.573% and -10.4% | Potency [17] | outcome [18]

c1ccc(P(c2ccccc2)c2ccccc2)cc1
inactive: Potency [2] | Potency [3] | Potency [4] | Potency [5] | Potency [6] | Potency [7] | Potency [8] | Potency [9] | Potency [11] | Potency [12] | Potency [13] | Potency [14] | Potency [15] | outcome [16] | max response [19] 14.4% | Potency [17]
active: Potency [1] 25.1 µM

ClCc1ccccn1
inactive: Potency [1] | Potency [2] | Potency [3] | Potency [4] | Potency [5] | Potency [6] | Potency [8] | Potency [10] | Potency [11] | Potency [12] | Potency [13] | Potency [14] | Potency [15] | outcome [16] | max response [19] -12.8% and -17% | Potency [17] | outcome [18]

COc1ccc(C=O)cc1
inactive: Potency [20] > 92 µM | Potency [1] | Potency [3] | Potency [7] | Potency [9] | Potency [10] | Potency [11] | Potency [12] | Potency [13] | Potency [14] | outcome [16] | max response [19] 14.5% | Potency [17] | outcome [18]

Cc1ccc(N)cc1N
inactive: Potency [1] | Potency [2] | Potency [4] | Potency [5] | Potency [6] | Potency [7] | Potency [10] | Potency [11] | Potency [12] | Potency [13] | Potency [14] | outcome [16] | Potency [17] | outcome [18]

[O-][Cl+]O
inactive: Potency [1] | Potency [2] | Potency [4] | Potency [5] | Potency [6] | Potency [7] | Potency [8] | Potency [9] | Potency [10] | Potency [12] | Potency [13] | Potency [14] | Potency [15] | outcome [16] | Potency [17]
